Screening results (PubChem)
TWEAK Fn14 block = TWEAK-Fn14 signaling inhibition | inhibition, % at 10 µM | AID 1159606 | TWEAK-stimulated Fn14 reporter cells, luciferase luminescence, 8 h | hit rate 2% among 360,000; in the data active = inhibition above about 50%
CF NFkB inh = blocks PAF-induced NF-kB reporter in cystic fibrosis cells; inhibition, % at 5 µM; KKLEB NF-kB-GFP reporter, GFP fluorescence overnight; hit rate 0.86% among 360,000; AID 588850;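 active = at least 50% inhibition at 5 µM, scaled per plate between neutral and stimulator controls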;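 note: PAF is a Pseudomonas aeruginosa culture filtrate used as stimulus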
KKLEB tox = counter-screen for CF NF-kB inhibitors: cytotoxicity; KKLEB CF airway cells viability, ATPlite luminescence, overnight; stronger effect = lower value; cells stimulated with P. aeruginosa culture filtrate; activity change (cytotoxicity), % at 5 µM; hit rate 0.36% among 360,000; AID 602141;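 active = corrected activity change at or below -50% at 5 µM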
TROY NFkB inh = TROY signaling inhibition | inhibition, % at 10 µM | Q293 LMP1-TROYcd NF-kB luciferase reporter, 4 h | hit rate 0.98% among 360,000 | AID 1347056;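 active = compounds whose plate-normalised and pattern-corrected inhibition of the luciferase reporter signal at the single screening dose is 50% or more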
HIF-2a block = HIF-2a inhibition; 786-0 RCC cells HIF-2a reporter, luciferase luminescence, overnight; inhibition, % at 18.8 µM; hit rate 0.72% among 360,000;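 active = inhibition of the luminescence signal of 40% or more relative to plate controls, in a single-dose primary screen at 18.75 µM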
Peg3 prom inh = Peg3 promoter activity inhibition | HeLa PEG-Prom luciferase reporter, luminescence, overnight | hit rate 1.7% among 360,000 | inhibition, % at 20 µM;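 active = inhibition of at least 50% at 20 µM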
Of the large screens only hits and unclear results are named; the others gave an inactive call. This is a sample that favours compounds with a hit; in the whole collection about 4% have one here.

CN(C(=O)CSc1nnc(C2CC2)n1C1CC1)C1(C#N)CCCCC1	none
NC(N)=N/N=C/c1ccc(Cl)c(Cl)c1	Peg3 prom inh 99.5
C=CC[n+]1c(-c2ccc(Cl)cc2Cl)csc1Nc1ccc(NC(C)=O)cc1	HIF-2a block 94.7
Cc1ccc2nc(-c3sc4nc(C)cc(C)c4c3N)[nH]c2c1	TWEAK Fn14 block 78, TROY NFkB inh 70
Cc1cc(=O)oc2cc(OCC(=O)NCCc3c[nH]c4ccc(F)cc34)ccc12	none
O=C(C(Cl)Cl)N1c2ccccc2OCC1c1ccccc1 (stereo not drawn)	Peg3 prom inh 59
O=C(CN1CCC(NC(=O)C2CC2)CC1)Nc1cccc(F)c1	none
CC(Oc1ccc(Cl)cc1Cl)C(=O)N(Cc1ccco1)C1CCS(=O)(=O)C1 (stereo not drawn)	TWEAK Fn14 block 83.5 (no result: TROY NFkB inh)
COc1ccccc1C1CCN(c2cc(O)ccc2[N+](=O)[O-])CC1	TROY NFkB inh 57
CCOc1ccc(C(=O)NCC(=O)NCC(c2ccc(OC)cc2)N2CCOCC2)cc1OCC (stereo not drawn)	none
C=CCNc1nnc(SC2CC(=O)N(c3ccc(OCCC)cc3)C2=O)s1 (stereo not drawn)	Peg3 prom inh 104
CCc1c(C2(O)CCCCC2)[nH]c2cc(C(F)(F)F)ccc12	TROY NFkB inh 51, Peg3 prom inh 67
COc1ccc(NC(=O)Cn2nnc(-c3ccccc3NS(=O)(=O)c3ccccc3)n2)cc1	TWEAK Fn14 block 54
COc1ccc(C(=O)NC2CCc3ccccc32)cc1OC1CCN(C(C)C)CC1 (stereo not drawn)	none
CCc1ccc(OCc2n[nH]c(=S)n2C(C)CCCC(C)C)cc1 (stereo not drawn)	Peg3 prom inh 111
O=C(CSc1n[nH]c(-c2ccncc2)n1)Nc1ccccc1C(F)(F)F	none
COc1ccc(-c2cc(NC=O)c3ncc(-c4cccc(C(=O)NCCN(C)C)c4)n3c2)cn1	none
O=c1c2c(C(F)(F)F)cc(C(F)(F)F)nc2[nH]n1-c1ccccc1	none
CCOC(=O)c1ccc(N2C(=O)C=CC2=O)cc1	HIF-2a block 95, Peg3 prom inh 103
CC1CCCN(c2ncnc3c2cnn3-c2ccccc2)C1 (stereo not drawn)	TWEAK Fn14 block 92.5, KKLEB tox -54.5, TROY NFkB inh 80.0
CCN(CC)S(=O)(=O)c1cccc(-n2c(O)c(C=Nc3ccccc3C(=O)O)c3ccccc3c2=O)c1	TWEAK Fn14 block 52.5, CF NFkB inh 91.3
Cc1oc(-c2ccccc2)nc1CSc1nc2c(c(=O)[nH]1)CCC2	none
Cc1cc(Br)cc(/C=N/NC(=O)c2ccc3c(c2)OCO3)c1O	none
COc1ccc(-c2oc3ccc(-c4cc(OC)c(OC)c(OC)c4)cc3c2C#Cc2ccsc2)cc1	none
Cc1cscc1-c1ccc(C(=O)Nc2c(C)cccc2C)o1	none
Oc1ccccc1-c1nc(NC2CCCC2)c2ccccc2n1	TROY NFkB inh 60.5
COc1cc(C)c(CN2CCC(n3nccc3NC(=O)C3CC3)CC2)cc1C	none
CCOc1ccc2nc(NC(=O)CSc3nnc(-c4ccncc4)n3CC3CCCO3)sc2c1 (stereo not drawn)	none
CN(C)C(=O)C#Cc1ccccc1	none
Fc1cccc(Cl)c1CNc1ccc(N2CCCC2)cc1	TWEAK Fn14 block 56.9
COCCN(CCOC)S(=O)(=O)c1ccc(C(=O)Nc2nnc(C3CC3)o2)cc1	TWEAK Fn14 block 66.7
O=C1C=C(c2ccc3c(c2)OCO3)C[C@@H](c2ccc(Cl)cc2)C1	none
Cc1ccc(N2CCN(C(CCc3ccccc3)C(=O)Nc3c(C)cccc3C)CC2)cc1 (stereo not drawn)	none (no result: TWEAK Fn14 block, CF NFkB inh, KKLEB tox, TROY NFkB inh, Peg3 prom inh)
CCCCOc1ccc(CSC(CC(=O)O)C(=O)O)cc1 (stereo not drawn)	TWEAK Fn14 block 69.7 (no result: TROY NFkB inh)
CCN(Cc1ccccc1)C(=O)CN1C(=O)NC2(CC(C)CC(C)(C)C2)C1=O (stereo not drawn)	none
CCOC(=O)C1=C[C@@H](CC)N(S(=O)(=O)c2ccc([N+](=O)[O-])cc2)[C@H]1c1ccccc1	none
CCOc1ccccc1NC(=S)N1CCCc2ccccc21	TWEAK Fn14 block 53, TROY NFkB inh 54
Cc1ccc2oc(C(F)(F)C(F)F)cc(=O)c2c1	none
O=C(Oc1ccc2ccccc2c1Br)N1CCCCCC1	TWEAK Fn14 block 64.5, TROY NFkB inh 66.5
O=C(CCNS(=O)(=O)c1ccc(F)c(F)c1)NCCN1CCOCC1	none
O=C(COC(=O)c1ccc([N+](=O)[O-])o1)NC1CCCc2ccccc21 (stereo not drawn)	none
CC1Oc2ccccc2N(CC(=O)NC2CCCCC2)C1=O (stereo not drawn)	none
CCN1/C(=C/c2ccc3cccc(C)c3[n+]2CC)Sc2ccccc21	Peg3 prom inh 56
CC(=O)Nc1ccc(C2=NNC(=Nc3ccc(S(=O)(=O)N4CCOCC4)cc3)SC2)cc1	none
COc1ccc(NC(=O)N2CCCc3ccccc32)cc1	none
CC(C)(C)C1CCC(CN2C(Nc3ccccc3)=NC[C@@H]2Cc2ccccc2)CC1 (stereo partly drawn)	Peg3 prom inh 94.8
Clc1ccc(C(c2nnnn2C2CCCC2)N2CCN(c3nc4ccccc4s3)CC2)cc1 (stereo not drawn)	TWEAK Fn14 block 74, TROY NFkB inh 59
CCc1ccc(C=C2SC(=S)N(CCCC(=O)Nc3ccc(C(=O)O)cc3)C2=O)cc1	HIF-2a block 51
O=C(NC(c1ccccc1)c1ccc2ccccc2n1)C1CCN(CCOc2ccc(Cl)cc2Cl)CC1 (stereo not drawn)	Peg3 prom inh 102.0
Cc1cccc(-c2nc(CSc3nc4c(c(=O)[nH]3)CCC4)c(C)o2)c1	TROY NFkB inh 51
COCCn1c(C)cc(C(=O)CSc2nc3ccccc3c(=O)[nH]2)c1C	TWEAK Fn14 block 69
CC(=O)NC1=NC(=O)/C(=C/c2cn(C(C)=O)nc2-c2ccccc2)S1	TWEAK Fn14 block 74.2, CF NFkB inh 57.1
N#Cc1ccc(CN2C=NS(=O)(=O)c3ccccc32)cc1	none
COc1ccccc1N1CCN(c2ccc(-c3ccccc3)nn2)CC1	TWEAK Fn14 block 70.8, TROY NFkB inh 65.7
CC(=O)CSc1nc2cc3c(cc2cc1C#N)OCCO3	TWEAK Fn14 block 84
